Values joined by “and” are separate entries in the source; they are usually repeats but may differ in a detail not shown here. Equal values may be shown once. The whole screen tested about 5,500 compounds, of which about 2,000 (36%) were called active. Not shown: some 18% with an inconclusive outcome. Cut-off read from the data, not from the text of the source: active = normalized growth mostly below about 0.91 (no sharp cut-off); inconclusive = no clear call, values can overlap the other calls; inactive = mostly above about 0.92. Some of the results follow.
Assay: chemical genetic growth profiling, strain panel (AID 1159580);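 note: tested at 20 µM; growth read once vehicle control cultures reached saturation at 30 °C; 1 = growth at the plate median or of vehicle wells; lower values mean less growth of the strain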
Conditions: S. cerevisiae deletion strains, growth OD

Measured: normalized growth

Nc1ccn(C2O[C@H](CO)[C@@H](O)[C@H]2O)c(=O)n1 (some centres undefined)
inactive: locus YAL021C, strain ccr4, active compounds read low 0.985 | locus YAL026C, strain drs2, active compounds read low 0.983 | locus YAL030W, strain snc1, active compounds read low 0.982 | locus YBL061C, strain skt5, active compounds read low 0.996 | locus YBR009C, strain hhf1, active compounds read low 0.997 | locus YBR021W, strain FUR4, active compounds read low 1.02 | locus YBR023C, strain chs3, active compounds read low 1 | locus YBR171W, strain sec66, active compounds read low 0.991 | locus YBR229C, strain ROT2, active compounds read low 0.997 | locus YBR231C, strain swc5, active compounds read low 0.987 | locus YBR279W, strain paf1, active compounds read low 0.995 | locus YCL011C, strain gbp2, active compounds read low 0.991 | locus YCL016C, strain dcc1, active compounds read low 1 | locus YCL029C, strain bik1, active compounds read low 1.01 | locus YCL061C, strain MRC1, active compounds read low 0.992 | locus YCL069W, strain vba3, active compounds read low 0.992 | locus YCR088W, strain abp1, active compounds read low 0.985 | locus YDL005C, strain med2, active compounds read low 0.983 | locus YDL035C, strain GPR1, active compounds read low 1.01 | locus YDL040C, strain nat1, active compounds read low 0.987 | locus YDL074C, strain BRE1, active compounds read low 1.03 | locus YDL101C, strain DUN1, active compounds read low 1.02 | locus YDL185W, strain tfp1, active compounds read low 1.03 | locus YDL192W, strain arf1, active compounds read low 1.01 | locus YDR001C, strain nth1, active compounds read low 0.977 | locus YDR069C, strain doa4, active compounds read low 0.992 | locus YDR101C, strain arx1, active compounds read low 1.03 | locus YDR137W, strain rgp1, active compounds read low 0.982 | locus YDR150W, strain NUM1, active compounds read low 0.962 | locus YDR159W, strain sac3, active compounds read low 0.982 | locus YDR162C, strain NBP2, active compounds read low 1 | locus YDR195W, strain ref2 0.974 | locus YDR297W, strain sur2, active compounds read low 0.982 | locus YDR318W, strain mcm21, active compounds read low 0.998 | locus YDR334W, strain swr1, active compounds read low 0.981 | locus YDR335W, strain msn5, active compounds read low 0.982 | locus YDR388W, active compounds read low 1 | locus YDR392W, strain spt3, active compounds read low 0.995 | locus YDR502C, strain sam2, active compounds read low 1.01 | locus YEL003W, strain gim4, active compounds read low 0.99 | locus YEL037C, strain rad23, active compounds read low 0.991 | locus YEL061C, strain CIN8 (second series), active compounds read low 0.983 | locus YEL061C, strain CIN8, active compounds read low 1.01 | locus YER015W, strain faa2, active compounds read low 1.01 | locus YER016W, strain bim1, active compounds read low 0.987 | locus YER110C, active compounds read low 1.01 | locus YER111C, strain swi4, active compounds read low 0.982 | locus YER155C, strain BEM2 (second series), active compounds read low 0.975 | locus YER155C, strain BEM2, active compounds read low 1 | locus YER167W, strain BCK2, active compounds read low 0.987 | locus YFR010W, strain ubp6, active compounds read low 0.972 | locus YGL078C, strain dbp3, active compounds read low 1.01 | locus YGL086W, strain mad1, active compounds read low 1.03 | locus YGL167C, strain pmr1, active compounds read low 0.997 | locus YGL173C, strain kem1, active compounds read low 0.995 | locus YGL227W, strain vid30, active compounds read low 0.993 | locus YGL240W, strain doc1, active compounds read low 1.01 | locus YGL248W, strain PDE1, active compounds read low 0.991 | locus YGL253W, strain hxk2, active compounds read low 0.996 | locus YGR078C, strain PAC10, active compounds read low 1.02 | locus YGR135W, strain pre9, active compounds read low 1 | locus YGR252W, strain gcn5, active compounds read low 0.993 | locus YHR013C, strain ard1, active compounds read low 1.01 | locus YHR027C, strain rpn1, active compounds read low 0.989 | locus YHR030C, strain SLT2, active compounds read low 1.01 and 1 | locus YHR079C, strain IRE1 (second series), active compounds read low 1 | locus YHR079C, strain IRE1, active compounds read low 0.995 | locus YHR094C, strain hxt1, active compounds read low 1.01 | locus YHR129C, strain ARP1, active compounds read low 1.01 | locus YHR142W, strain chs7, active compounds read low 0.999 | locus YHR200W, strain rpn10, active compounds read low 1.02 | locus YIL066C, strain RNR3, active compounds read low 0.995 | locus YIL073C, strain SPO22, active compounds read low 1.02 | locus YIL125W, strain kgd1, active compounds read low 1.01 | locus YIR030C, strain dcg1, active compounds read low 1.01 | locus YJL092W, strain hpr5, active compounds read low 0.988 | locus YJL095W, strain BCK1 (second series), active compounds read low 0.995 | locus YJL095W, strain BCK1, active compounds read low 1.06 and 1 | locus YJL115W, strain asf1, active compounds read low 0.975 | locus YJL129C, strain trk1, active compounds read low 0.995 | locus YJL134W, strain LCB3, active compounds read low 0.999 | locus YJL154C, strain vps35, active compounds read low 0.978 | locus YJL164C, strain tpk1, active compounds read low 1 | locus YJL166W, strain qcr8, active compounds read low 0.999 | locus YJL168C, strain set2, active compounds read low 0.999 | locus YJL187C, strain SWE1 (second series), active compounds read low 1.04 | locus YJL187C, strain SWE1, active compounds read low 0.987 | locus YJR043C, strain POL32, active compounds read low 1 | locus YJR066W, strain TOR1, active compounds read low 0.909
